According to PubChem BioAssay:
For part of these data: Measured potencies and affinities stand elsewhere. Calls of active or inactive are those of the source.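 Rule for the calls, unless noted: active = primary screen hit whose fluorescence ratio, in both repeats, exceeds the weak agonist control mean by 3 SD; inactive = the rest.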

How the values were obtained:
[1] = tested on: TRPC4 beta (transient receptor potential cation channel C4), mouse; assay: TRPC4 cation channel opening, retest – cell-based, Fluo4 calcium, HEK293 TRPC4beta/mu-opioid, duplicates, 10 µM, confirmation (AID 2426;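 active = fluorescence ratio normalized to control raised more than 50% in primary screen plus both repeat runs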;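 for activation: percent rise of integrated ratio over buffer wells lacking compound which define 0%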); conditions: Fluo4 calcium fluorescence, at 10 µM; hits give high values
[2] = tested on: transient receptor potential cation channel C4 beta (TRPC4), mouse; assay: TRPC4 cation channel opening, second retest – cell-based, second round, Fluo4, HEK293 TRPC4beta/mu-opioid, 1 µM, confirmation (AID 2461;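 active = primary screen active and over 50% activation in each of two duplicate runs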); conditions: Fluo4 calcium fluorescence, at 1 µM; hits give high values
[3] = tested on: TRPC4 (transient receptor potential cation channel C4 beta), mouse; assay: potentiation of DAMGO EC20 TRPC4 response – cell-based, second round, Fluo-4, HEK293 TRPC4beta/mu-opioid, 1 µM, confirmation (AID 2554); conditions: DAMGO EC20, Fluo-4 calcium flux, at 1 µM; hits give high values
[4] = tested on: TRPC4 beta (transient receptor potential cation channel C4), mouse; assay: potentiation of DAMGO EC20 TRPC4 response – cell-based, Fluo-4, HEK293 TRPC4beta/mu-opioid, confirmation (AID 2555;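 active = primary screen hit whose calcium fluorescence ratio, in both repeats, exceeds the weak agonist control mean by 3 SD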); conditions: DAMGO EC20, Fluo-4 calcium flux, at 10 µM; hits give high values
[5] = target: Short transient receptor potential channel 4 (Mus musculus) (UniProt Q9QUQ5); assay: blockers of DAMGO-evoked TRPC4 calcium flux – cell-based, Fluo4, HEK293 TRPC4beta/mu-opioid, confirmation (AID 2636;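 active = calcium signal cut by more than 3 SD below the full-agonist control yet still positive, in both repeats and the earlier primary screen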); conditions: at 10 µM; hits give high values
Sequence of Short transient receptor potential channel 4 (Mus musculus) (Q9QUQ5 whole entry, looked up): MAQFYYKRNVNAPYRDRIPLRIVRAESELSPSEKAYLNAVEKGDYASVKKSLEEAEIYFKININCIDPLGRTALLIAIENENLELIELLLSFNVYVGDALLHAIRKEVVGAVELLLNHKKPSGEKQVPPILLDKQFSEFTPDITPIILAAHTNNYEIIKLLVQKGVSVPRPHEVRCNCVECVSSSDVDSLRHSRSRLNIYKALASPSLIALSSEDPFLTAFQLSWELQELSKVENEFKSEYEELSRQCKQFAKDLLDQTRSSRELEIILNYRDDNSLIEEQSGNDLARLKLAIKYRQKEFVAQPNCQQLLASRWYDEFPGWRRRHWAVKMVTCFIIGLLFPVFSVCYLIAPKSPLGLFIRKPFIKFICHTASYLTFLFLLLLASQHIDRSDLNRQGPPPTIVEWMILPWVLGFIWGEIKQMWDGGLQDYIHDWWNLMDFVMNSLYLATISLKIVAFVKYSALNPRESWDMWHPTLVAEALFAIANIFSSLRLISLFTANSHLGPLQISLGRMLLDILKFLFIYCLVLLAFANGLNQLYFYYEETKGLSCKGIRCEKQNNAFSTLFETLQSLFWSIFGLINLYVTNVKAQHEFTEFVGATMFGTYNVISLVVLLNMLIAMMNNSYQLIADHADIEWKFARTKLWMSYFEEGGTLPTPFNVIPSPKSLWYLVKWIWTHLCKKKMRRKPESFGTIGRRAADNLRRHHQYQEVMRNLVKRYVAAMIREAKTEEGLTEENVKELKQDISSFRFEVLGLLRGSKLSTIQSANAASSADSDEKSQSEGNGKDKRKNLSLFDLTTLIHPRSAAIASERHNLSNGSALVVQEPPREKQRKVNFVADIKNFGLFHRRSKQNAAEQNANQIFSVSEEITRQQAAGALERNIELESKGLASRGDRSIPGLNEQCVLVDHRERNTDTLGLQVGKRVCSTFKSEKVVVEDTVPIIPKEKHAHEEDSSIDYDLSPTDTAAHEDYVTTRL

[6] = target: Short transient receptor potential channel 4 (Mus musculus) (UniProt Q9QUQ5); assay: blockers of DAMGO-evoked TRPC4 calcium flux – cell-based, second round, Fluo4, HEK293 TRPC4beta/mu-opioid, 1 µM, confirmation (AID 2637;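 active = calcium signal ratio cut to more than 3 SD under the fully stimulated control mean yet still positive, in both repeats and the primary screen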;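 for inhibition: percent of integrated ratio relative to wells lacking test compound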); conditions: at 1 µM; hits give high values
[7] = target: Short transient receptor potential channel 4 (Mus musculus) (UniProt Q9QUQ5); assay: potentiation of DAMGO-evoked TRPC4 calcium signal – cell-based, HEK293 TRPC4/mu-opioid, Fluo-4 calcium, EC20 DAMGO, dose response (AID 434941;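 active = earlier screen potentiator hit that boosts the TRPC4 ion channel at some dose, with a dose response; inactive = no potentiation, no dose response, or not a prior hit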;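 note: calcium entry triggered by an EC20 dose of DAMGO at the co-expressed mu-opioid receptor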)
[8] = target: Short transient receptor potential channel 6 (Mus musculus) (UniProt Q61143); assay: TRPC6 blockade by TRPC4 inhibitor hits – cell-based, HEK293, membrane potential dye, duplicate, selectivity assay for TRPC4 inhibitor project, confirmation (AID 434948;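 active = active in primary screen and both duplicates, each dropping signal beyond three positive-control SD with fluorescence still positive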); conditions: HEK293 TRPC6, membrane potential dye fluorescence, at 10 µM, stimulated with maximal-effect acetylcholine; hits give high values
Sequence of Short transient receptor potential channel 6 (Mus musculus) (Q61143 whole entry, looked up): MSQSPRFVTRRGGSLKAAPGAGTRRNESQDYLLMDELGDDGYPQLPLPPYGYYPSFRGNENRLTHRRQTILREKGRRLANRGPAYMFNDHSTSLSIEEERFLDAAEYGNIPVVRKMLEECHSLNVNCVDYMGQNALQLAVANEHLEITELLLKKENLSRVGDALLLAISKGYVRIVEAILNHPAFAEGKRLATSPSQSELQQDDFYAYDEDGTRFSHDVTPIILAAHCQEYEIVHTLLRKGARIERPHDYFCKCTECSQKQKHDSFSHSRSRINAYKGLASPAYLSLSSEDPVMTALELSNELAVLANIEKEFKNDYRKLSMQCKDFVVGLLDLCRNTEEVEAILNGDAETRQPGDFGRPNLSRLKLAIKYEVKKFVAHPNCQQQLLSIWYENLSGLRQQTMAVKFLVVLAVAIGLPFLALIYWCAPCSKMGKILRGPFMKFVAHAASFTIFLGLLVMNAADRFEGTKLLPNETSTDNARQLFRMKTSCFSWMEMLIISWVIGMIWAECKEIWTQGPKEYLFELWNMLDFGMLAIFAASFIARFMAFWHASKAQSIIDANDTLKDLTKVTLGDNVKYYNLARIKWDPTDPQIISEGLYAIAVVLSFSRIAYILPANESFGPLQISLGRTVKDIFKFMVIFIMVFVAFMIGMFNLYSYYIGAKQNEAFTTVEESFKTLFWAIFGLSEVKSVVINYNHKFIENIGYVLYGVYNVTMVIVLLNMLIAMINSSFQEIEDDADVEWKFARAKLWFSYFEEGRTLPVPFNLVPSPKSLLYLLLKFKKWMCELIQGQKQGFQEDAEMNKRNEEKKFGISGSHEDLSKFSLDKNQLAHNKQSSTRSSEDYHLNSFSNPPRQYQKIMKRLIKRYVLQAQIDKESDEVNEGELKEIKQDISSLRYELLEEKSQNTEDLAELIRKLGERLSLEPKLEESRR

[9] = target: Short transient receptor potential channel 6 (Mus musculus) (UniProt Q61143); assay: TRPC6 opening by TRPC4 activator hits – cell-based, HEK293, membrane potential dye, duplicate, selectivity assay for TRPC4 activator project, confirmation (AID 434950;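 active = membrane potential signal rise above negative control mean plus 3 SD in both duplicates, also active in the earlier TRPC4 screen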;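 for activation: 0% = buffer only wells and 100% = acetylcholine maximal-effect wells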); conditions: HEK293 TRPC6, membrane potential fluorescence, at 10 µM; activation: hits give high values; outcome: activation
[10] = target: Short transient receptor potential channel 6 (Mus musculus) (UniProt Q61143); assay: positive modulators of mouse TRPC6 channel – HEK293 cells, membrane potential dye, duplicate, selectivity assay for TRPC4 potentiator project, confirmation (AID 434952;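 active = compound raising the membrane signal above positive-control mean plus 3 SD in both repeats, and a primary screen hit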); conditions: HEK293 TRPC6, membrane potential dye fluorescence, at 10 µM, maximal acetylcholine added after compound; hits give high values
[11] = target: Short transient receptor potential channel 4 (Mus musculus) (UniProt Q9QUQ5); assay: calcium flux activators in TRPC4/5HT1a cells, counter-screen for TRPC4 activator project, cell-based, second counter screen, HEK293 TRPC4/5HT1a, Fluo-4 (AID 434977;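 active = calcium signal rise above buffer-control mean plus 5 SD in both duplicates, and also a hit in the primary screen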;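 for activation: plate controls were assay buffer for no effect and maximal serotonin response for full effect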); conditions: Fluo-4 calcium flux, at 10 µM; hits give high values
[12] = serotonin-gated TRPC4 signal block – cell-based, second counter screen, HEK293 TRPC4/5HT1a, Fluo-4, counter-screen for TRPC4 inhibitor project, confirmation (AID 434978;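 active = primary screen active whose calcium signal fell more than 3 SD beyond the full-serotonin control mean in both duplicate plates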;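 for outcome: serotonin given first at submaximal then at maximal dose after compound preincubation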); conditions: Fluo-4 calcium flux, at 10 µM, serotonin added to trigger calcium flux; hits give high values
[13] = tested on: TRPC4 (mouse), co-expressed with 5HT1a in HEK293; assay: enhancement of serotonin-evoked TRPC4 response – cell-based, second counter screen, HEK293 TRPC4/5HT1a, Fluo-4, counter-screen for TRPC4 potentiator project, confirmation (AID 434979;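 active = signal rise over 3 SD above mean of control wells given weak agonist, in both repeats and first screen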); conditions: Fluo-4 calcium flux, at 10 µM, serotonin added at its EC20 dose; hits give high values
[14] = nonspecific calcium rise without TRPC4 – cell-based, HEK293 mu-opioid receptor line, counter-screen for TRPC4 activator project, confirmation (AID 449723;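 active = hit in primary screen, with calcium signal over 5 SD above buffer well mean in both duplicates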;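 note: counter screen cells carry the mu-opioid receptor alone and lack TRPC4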); conditions: HEK293 mu-opioid cells, Fluo-4 calcium fluorescence, at 10 µM; hits give high values
[15] = nonspecific potentiation of DAMGO calcium response – cell-based, HEK293 mu-opioid receptor line, counter-screen for TRPC4 allosteric potentiator project, confirmation (AID 449724;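 active = calcium signal rise more than 3 SD above the low-dose agonist control mean, in both duplicate plates and the primary screen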); conditions: HEK293 mu-opioid receptor cells, Fluo-4 calcium flux, at 10 µM, compound added before EC20 DAMGO stimulus; hits give high values
[16] = target: Short transient receptor potential channel 4 (Mus musculus) (UniProt Q9QUQ5); assay: block of DAMGO-driven TRPC4 calcium entry – cell-based, HEK293 TRPC4/mu-opioid, Fluo-4 calcium, dose response (AID 434942;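 active = primary screen inhibitor hit that blocks the TRPC4 channel at some tested dose, yielding a dose curve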)
[17] = nonspecific flux increase, KCNQ1-free cells – parental CHO cells, counter-screen for KCNQ1 potentiator project (AID 493006;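 active = duplicate-averaged activation above buffer control mean plus 5 SD of those controls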;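 note: fluorescence ratio of max minus min over baseline after K+ and Tl+ depolarization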); conditions: parental CHO-K1 cells, FluxOR thallium flux, at 10 µM; hits give high values
[18] = target: Potassium voltage-gated channel subfamily KQT member 1 (Homo sapiens) (UniProt P51787); assay: enhancement of KCNQ1 channel thallium flux – FluxOR thallium flux, CHO cells, duplicates, confirmation (AID 493007;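 active = potentiation averaged over duplicate wells exceeding buffer-only control mean by more than 3 SD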;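 note: 0% = buffer-only wells and 100% = R-L3 activator control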); conditions: KCNQ1 cell line, FluxOR thallium flux fluorescence, at 10 µM; hits give high values, % of reference activator effect, buffer zero
Sequence of Potassium voltage-gated channel subfamily KQT member 1 (Homo sapiens) (P51787 whole entry, looked up): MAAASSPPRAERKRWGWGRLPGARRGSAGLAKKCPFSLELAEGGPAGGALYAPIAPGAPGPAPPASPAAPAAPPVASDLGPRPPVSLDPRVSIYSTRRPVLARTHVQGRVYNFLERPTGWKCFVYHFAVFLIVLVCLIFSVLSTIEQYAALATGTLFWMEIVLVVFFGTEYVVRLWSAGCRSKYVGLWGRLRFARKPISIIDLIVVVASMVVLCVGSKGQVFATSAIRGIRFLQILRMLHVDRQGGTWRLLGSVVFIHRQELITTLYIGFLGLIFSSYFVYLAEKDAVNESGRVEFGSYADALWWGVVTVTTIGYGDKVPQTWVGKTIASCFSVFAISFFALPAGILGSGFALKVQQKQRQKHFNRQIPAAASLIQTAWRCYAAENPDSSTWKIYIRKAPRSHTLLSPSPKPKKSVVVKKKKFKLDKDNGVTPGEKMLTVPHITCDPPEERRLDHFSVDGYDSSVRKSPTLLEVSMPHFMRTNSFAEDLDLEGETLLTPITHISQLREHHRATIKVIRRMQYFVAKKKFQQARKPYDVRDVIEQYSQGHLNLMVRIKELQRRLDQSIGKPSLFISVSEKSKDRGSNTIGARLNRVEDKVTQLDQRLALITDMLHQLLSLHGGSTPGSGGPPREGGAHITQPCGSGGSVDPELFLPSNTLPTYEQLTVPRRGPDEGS

[19] = target: Potassium voltage-gated channel subfamily KQT member 2 (Rattus norvegicus) (UniProt O88943); assay: KCNQ2 thallium flux enhancement – KCNQ2-CHO-K1 cells, selectivity assay for KCNQ1 potentiator project (AID 493009;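 active = mean duplicate potentiation above the buffer control mean plus 5 SD of buffer wells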;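 note: assay conditions were tuned for KCNQ1 rather than KCNQ2 modulators; signal is max minus min fluorescence divided by baseline after thallium stimulus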); conditions: FluxOR thallium flux fluorescence, at 10 µM; hits give high values, scaled: buffer 0, activator control 100
Sequence of Potassium voltage-gated channel subfamily KQT member 2 (Rattus norvegicus) (O88943 whole entry, looked up): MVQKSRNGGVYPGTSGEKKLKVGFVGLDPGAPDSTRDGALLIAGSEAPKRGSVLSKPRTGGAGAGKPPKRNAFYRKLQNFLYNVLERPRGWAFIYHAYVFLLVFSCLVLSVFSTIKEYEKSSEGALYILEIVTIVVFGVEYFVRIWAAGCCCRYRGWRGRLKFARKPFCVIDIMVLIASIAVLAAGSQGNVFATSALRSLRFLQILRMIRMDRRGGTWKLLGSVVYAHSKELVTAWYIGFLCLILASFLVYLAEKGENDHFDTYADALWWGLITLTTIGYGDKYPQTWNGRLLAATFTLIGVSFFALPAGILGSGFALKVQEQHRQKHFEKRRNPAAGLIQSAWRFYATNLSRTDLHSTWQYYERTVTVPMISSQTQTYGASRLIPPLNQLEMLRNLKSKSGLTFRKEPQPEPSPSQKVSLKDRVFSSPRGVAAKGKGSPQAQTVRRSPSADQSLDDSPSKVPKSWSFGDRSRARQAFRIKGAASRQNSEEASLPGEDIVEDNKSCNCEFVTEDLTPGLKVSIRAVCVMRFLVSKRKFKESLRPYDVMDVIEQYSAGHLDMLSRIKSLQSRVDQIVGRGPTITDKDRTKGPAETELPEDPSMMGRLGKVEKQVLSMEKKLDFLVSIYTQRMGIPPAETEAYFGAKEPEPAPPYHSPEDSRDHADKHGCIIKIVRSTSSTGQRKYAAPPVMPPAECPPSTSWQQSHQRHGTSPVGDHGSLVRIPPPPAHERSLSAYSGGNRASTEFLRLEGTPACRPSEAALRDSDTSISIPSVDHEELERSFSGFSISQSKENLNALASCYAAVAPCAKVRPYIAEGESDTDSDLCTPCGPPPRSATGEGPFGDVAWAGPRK

[20] = target: Potassium voltage-gated channel subfamily KQT member 1 (Homo sapiens) (UniProt P51787); assay: KCNQ1 activators by electrophysiology – IonWorks patch clamp, KCNQ1-CHO cells, orthogonal assay for KCNQ1 potentiator project, confirmation (AID 493184;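 active = current rise at least 3 SD above the untreated control mean in each of two repeat wells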); conditions: automated patch clamp current, at 10 µM; hits give high values

O=c1c2ccccc2[nH]c(=S)n1Cc1cccnc1
active: inhibition [5] 94%
inactive: outcome [1] | outcome [2] | outcome [3] | outcome [4] | outcome [6] | outcome [7] | outcome [8] | outcome [9] | outcome [10] | outcome [11] | outcome [12] | outcome [13] | outcome [14] | outcome [15]

OCC1(CC2CCCCO2)CCN(Cc2nc3ccccc3[nH]2)CC1 (centres undefined)
active: inhibition [5] 67% | activation [9] 26.5%
inactive: outcome [1] | outcome [2] | outcome [3] | outcome [4] | outcome [6] | outcome [7] | outcome [8] | outcome [10] | outcome [11] | outcome [12] | outcome [13] | outcome [14] | outcome [15]

CN(C)C(CNC(=O)c1cc2ccccc2oc1=O)c1ccccc1 (centres undefined)
inactive: outcome [2] | outcome [3] | outcome [4] | outcome [5] | outcome [7] | outcome [8] | outcome [9] | outcome [10] | outcome [11] | outcome [12] | outcome [13] | outcome [14] | outcome [15]
active: activation [1] 65% | inhibition [6] 76%

CN(C)/C=C1\C(=O)N(c2ccc([N+](=O)[O-])cc2)N=C1c1ccccc1
inactive: outcome [2] | outcome [3] | outcome [4] | outcome [6] | outcome [7] | outcome [8] | outcome [9] | outcome [10] | outcome [13] | outcome [14] | outcome [15]
active: activation [1] 76% | inhibition [5] 85% | activation [11] 68.6% | inhibition [12] -1.74%

COc1ccccc1C(=O)NNC(=S)NC(=O)c1sc2ccccc2c1Cl
inactive: outcome [1] | outcome [2] | outcome [3] | outcome [4] | outcome [5] | outcome [6] | outcome [7] | outcome [16] | outcome [8] | outcome [10] | outcome [13] | outcome [14] | outcome [15] | outcome [20]
active: activation [9] 30.5% | activation [11] 14.7% | inhibition [12] 38.3% | activation [17] 278% | potentiation [18] 150% | potentiation [19] 287%

CCOC(=O)C1(CC2CC2)CCN(Cc2ccc(O)c(Cl)c2)CC1
inactive: outcome [1] | outcome [2] | outcome [3] | outcome [4] | outcome [7] | outcome [8] | outcome [10] | outcome [11] | outcome [12] | outcome [13] | outcome [14] | outcome [15]
active: inhibition [5] 97% | inhibition [6] 63% | activation [9] 82%

O=C(Nc1nnc(-c2cccs2)o1)c1cccc(C(F)(F)F)c1
active: activation [1] 151% | activation [11] 57.6% | activation [14] 29.9% | activation [17] 208% | potentiation [18] 50%
inactive: outcome [2] | outcome [3] | outcome [4] | outcome [5] | outcome [6] | outcome [7] | outcome [16] | outcome [8] | outcome [9] | outcome [10] | outcome [12] | outcome [13] | outcome [15] | outcome [20]
